# ± gives the standard deviation of the averaged measurements.
# How the values were obtained:
# Assay in all cases: relative enzymatic activity vs untreated control (fraction); higher = less inhibition
# Settings in all cases: 100 µM; incubation time: 2 h at 37 C
# DNA gyrase = test system: DNA gyrase
# Protocol: (§1)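 In vitro enzymatic inhibition assays (ProFoldin kits) for 12 purified essential E. coli enzymes or complexes, each treated with 218 active antibacterial compounds at 100 µM for 2 h at 37°C. Read-outs were fluorescence or absorbance (phosphate detection, dye binding), converted to activity via standard curves and expressed relative to untreated DMSO controls.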
# DNA helicase = DNA helicase (UniProt P0ACB1)
# Protocol: as §1
# DNA ligase = DNA ligase (UniProt B1XA82)
# Protocol: as §1
# DNA polymerase = DNA polymerase (UniProt P10443)
# Protocol: as §1
# DNA primase = DNA primase (UniProt P0ABS7)
# Protocol: as §1
# GlmU = GlmU (UniProt A7ZTU1)
# Protocol: as §1
# Guanlyate kinase = Guanlyate kinase (UniProt Q0TBG1)
# Protocol: as §1
# MurA = MurA (UniProt Q3YX52)
# Protocol: as §1
# MurD = molecular target: T1, MurD (UniProt P14900)
# T1 sequence (whole entry): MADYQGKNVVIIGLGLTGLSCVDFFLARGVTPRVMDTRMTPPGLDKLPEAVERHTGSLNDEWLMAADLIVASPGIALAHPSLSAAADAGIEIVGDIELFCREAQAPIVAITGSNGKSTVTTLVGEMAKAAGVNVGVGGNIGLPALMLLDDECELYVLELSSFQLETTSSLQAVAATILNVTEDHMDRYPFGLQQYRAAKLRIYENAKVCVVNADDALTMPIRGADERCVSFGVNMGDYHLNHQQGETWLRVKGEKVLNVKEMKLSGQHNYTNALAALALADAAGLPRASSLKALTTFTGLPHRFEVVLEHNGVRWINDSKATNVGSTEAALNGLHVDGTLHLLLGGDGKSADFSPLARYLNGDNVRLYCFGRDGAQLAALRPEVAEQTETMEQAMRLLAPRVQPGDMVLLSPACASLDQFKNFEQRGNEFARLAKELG
# Protocol: as §1
# MurF = molecular target: T2, MurF (UniProt P11880)
# T2 sequence (whole entry): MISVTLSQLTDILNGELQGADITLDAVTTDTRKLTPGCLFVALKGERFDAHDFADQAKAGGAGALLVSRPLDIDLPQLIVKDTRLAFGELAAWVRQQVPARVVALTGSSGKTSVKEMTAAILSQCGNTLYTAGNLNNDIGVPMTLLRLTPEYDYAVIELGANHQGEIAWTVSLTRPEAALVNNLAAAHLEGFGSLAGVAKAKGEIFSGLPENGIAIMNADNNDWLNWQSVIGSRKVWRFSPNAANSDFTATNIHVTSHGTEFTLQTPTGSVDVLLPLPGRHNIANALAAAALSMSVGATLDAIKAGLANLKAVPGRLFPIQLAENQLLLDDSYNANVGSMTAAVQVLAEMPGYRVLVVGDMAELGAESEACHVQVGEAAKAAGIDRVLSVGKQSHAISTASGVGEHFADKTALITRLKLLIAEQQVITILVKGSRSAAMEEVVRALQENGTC
# Protocol: as §1
# RNA polymerase = test system: RNA polymerase
# Protocol: as §1
# Sequence of DNA polymerase (P10443 whole entry): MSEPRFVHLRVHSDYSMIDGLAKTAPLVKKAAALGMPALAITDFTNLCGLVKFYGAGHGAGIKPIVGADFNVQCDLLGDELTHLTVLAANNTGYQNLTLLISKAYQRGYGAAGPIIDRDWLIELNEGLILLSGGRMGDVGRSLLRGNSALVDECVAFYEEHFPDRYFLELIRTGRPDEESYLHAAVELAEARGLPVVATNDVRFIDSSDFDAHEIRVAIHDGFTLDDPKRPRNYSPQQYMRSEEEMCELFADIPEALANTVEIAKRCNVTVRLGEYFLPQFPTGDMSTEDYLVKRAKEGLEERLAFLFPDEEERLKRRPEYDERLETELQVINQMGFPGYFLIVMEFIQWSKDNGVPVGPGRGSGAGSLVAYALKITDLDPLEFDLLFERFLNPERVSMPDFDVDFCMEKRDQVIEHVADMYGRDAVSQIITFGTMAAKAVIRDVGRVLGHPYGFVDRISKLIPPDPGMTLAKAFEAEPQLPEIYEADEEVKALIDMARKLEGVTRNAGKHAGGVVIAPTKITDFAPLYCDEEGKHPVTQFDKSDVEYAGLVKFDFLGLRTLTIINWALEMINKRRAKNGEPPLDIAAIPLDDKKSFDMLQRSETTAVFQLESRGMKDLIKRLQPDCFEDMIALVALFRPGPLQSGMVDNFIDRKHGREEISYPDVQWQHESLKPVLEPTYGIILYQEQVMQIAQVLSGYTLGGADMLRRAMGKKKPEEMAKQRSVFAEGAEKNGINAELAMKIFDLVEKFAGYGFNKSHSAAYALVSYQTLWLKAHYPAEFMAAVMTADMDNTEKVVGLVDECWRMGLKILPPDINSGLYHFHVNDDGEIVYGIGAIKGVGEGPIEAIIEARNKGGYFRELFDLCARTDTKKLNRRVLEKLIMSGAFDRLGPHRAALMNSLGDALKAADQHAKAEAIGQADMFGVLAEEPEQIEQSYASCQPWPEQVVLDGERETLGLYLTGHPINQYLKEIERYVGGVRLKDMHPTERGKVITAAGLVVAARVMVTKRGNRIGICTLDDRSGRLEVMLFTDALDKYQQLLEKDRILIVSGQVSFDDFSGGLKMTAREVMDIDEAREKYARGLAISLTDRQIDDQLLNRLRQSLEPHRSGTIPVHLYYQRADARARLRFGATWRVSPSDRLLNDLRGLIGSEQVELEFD
# Sequence of DNA primase (P0ABS7 whole entry): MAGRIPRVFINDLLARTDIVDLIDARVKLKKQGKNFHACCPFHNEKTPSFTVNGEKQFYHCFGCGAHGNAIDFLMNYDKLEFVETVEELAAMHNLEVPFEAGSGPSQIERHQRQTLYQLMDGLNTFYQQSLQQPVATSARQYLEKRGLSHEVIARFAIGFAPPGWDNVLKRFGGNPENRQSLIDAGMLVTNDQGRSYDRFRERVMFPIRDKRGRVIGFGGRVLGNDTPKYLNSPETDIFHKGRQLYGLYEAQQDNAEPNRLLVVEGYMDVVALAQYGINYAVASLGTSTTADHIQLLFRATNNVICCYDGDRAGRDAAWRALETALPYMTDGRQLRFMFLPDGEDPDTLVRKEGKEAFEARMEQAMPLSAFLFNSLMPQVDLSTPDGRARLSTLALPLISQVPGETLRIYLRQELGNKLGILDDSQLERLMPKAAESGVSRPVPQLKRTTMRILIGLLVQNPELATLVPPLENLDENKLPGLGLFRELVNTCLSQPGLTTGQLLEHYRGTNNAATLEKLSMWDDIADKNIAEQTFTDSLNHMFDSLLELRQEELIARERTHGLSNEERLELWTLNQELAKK
# Sequence of DNA helicase (P0ACB1 whole entry): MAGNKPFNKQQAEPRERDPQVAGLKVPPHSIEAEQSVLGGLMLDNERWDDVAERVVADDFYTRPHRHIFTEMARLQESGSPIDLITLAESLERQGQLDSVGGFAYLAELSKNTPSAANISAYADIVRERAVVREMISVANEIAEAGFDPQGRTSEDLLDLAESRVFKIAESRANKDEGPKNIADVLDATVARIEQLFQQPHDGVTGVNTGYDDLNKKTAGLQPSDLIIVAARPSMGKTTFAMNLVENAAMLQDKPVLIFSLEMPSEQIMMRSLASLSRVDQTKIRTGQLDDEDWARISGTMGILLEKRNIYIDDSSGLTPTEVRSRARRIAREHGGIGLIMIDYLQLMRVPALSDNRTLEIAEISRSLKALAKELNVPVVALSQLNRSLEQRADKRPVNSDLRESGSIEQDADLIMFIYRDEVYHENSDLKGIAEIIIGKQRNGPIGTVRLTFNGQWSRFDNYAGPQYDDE
# Sequence of Guanlyate kinase (Q0TBG1 whole entry): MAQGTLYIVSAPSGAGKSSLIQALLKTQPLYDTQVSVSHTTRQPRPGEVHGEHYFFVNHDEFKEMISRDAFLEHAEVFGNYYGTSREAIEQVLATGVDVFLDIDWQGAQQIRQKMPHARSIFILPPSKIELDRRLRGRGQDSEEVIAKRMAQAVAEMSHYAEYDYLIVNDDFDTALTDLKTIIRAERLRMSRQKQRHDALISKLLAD
# Sequence of MurA (Q3YX52 whole entry): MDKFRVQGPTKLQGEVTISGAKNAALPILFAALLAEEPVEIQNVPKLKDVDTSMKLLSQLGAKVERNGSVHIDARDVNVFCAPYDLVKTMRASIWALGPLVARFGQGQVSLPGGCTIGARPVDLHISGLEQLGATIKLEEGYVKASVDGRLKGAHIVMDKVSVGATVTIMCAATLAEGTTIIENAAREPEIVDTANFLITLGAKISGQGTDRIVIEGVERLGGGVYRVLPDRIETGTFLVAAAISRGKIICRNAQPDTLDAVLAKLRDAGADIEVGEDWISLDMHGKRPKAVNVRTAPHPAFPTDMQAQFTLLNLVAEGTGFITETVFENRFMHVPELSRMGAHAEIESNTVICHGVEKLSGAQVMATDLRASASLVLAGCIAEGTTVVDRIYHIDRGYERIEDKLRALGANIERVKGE
# Sequence of DNA ligase (B1XA82 whole entry): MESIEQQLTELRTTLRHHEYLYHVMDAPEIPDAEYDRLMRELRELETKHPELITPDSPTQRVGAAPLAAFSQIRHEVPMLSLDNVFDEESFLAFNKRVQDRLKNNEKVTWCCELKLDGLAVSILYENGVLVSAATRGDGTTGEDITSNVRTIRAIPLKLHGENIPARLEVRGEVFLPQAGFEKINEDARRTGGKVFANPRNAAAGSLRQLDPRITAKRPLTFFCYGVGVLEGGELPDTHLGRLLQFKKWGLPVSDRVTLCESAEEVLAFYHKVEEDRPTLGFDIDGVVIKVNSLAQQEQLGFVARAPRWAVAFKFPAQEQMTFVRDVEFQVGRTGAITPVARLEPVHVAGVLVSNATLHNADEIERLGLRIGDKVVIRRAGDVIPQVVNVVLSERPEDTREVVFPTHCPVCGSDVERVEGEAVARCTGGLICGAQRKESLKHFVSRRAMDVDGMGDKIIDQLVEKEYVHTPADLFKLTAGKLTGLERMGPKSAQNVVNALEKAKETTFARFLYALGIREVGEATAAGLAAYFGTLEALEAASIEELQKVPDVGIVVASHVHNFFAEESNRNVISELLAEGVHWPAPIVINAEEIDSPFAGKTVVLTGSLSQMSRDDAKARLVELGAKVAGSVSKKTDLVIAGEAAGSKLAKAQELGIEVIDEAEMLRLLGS
# Sequence of GlmU (A7ZTU1 whole entry, looked up): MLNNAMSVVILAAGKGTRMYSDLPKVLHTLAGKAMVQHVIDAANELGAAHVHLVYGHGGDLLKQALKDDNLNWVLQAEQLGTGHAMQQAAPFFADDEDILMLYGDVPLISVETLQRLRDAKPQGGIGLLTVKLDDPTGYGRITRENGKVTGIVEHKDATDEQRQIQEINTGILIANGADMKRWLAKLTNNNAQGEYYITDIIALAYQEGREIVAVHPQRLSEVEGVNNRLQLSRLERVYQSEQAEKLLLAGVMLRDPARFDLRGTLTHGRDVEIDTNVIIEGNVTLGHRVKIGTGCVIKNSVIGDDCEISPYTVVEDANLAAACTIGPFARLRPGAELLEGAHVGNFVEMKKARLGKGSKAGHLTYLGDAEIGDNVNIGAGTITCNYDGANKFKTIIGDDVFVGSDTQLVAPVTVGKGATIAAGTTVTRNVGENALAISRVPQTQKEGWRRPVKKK
Structure (SMILES),relative enzymatic activity (DNA gyrase),relative enzymatic activity (DNA helicase),relative enzymatic activity (DNA ligase),relative enzymatic activity (DNA polymerase),relative enzymatic activity (DNA primase),relative enzymatic activity (GlmU),relative enzymatic activity (Guanlyate kinase),relative enzymatic activity (MurA),relative enzymatic activity (MurD),relative enzymatic activity (MurF),relative enzymatic activity (RNA polymerase)
C/C(=C\C(=O)OCCCCCCCCC(=O)O)C[C@@H]1OC[C@H](C[C@@H]2O[C@H]2[C@@H](C)[C@H](C)O)[C@@H](O)[C@H]1O,0.849 ± 0.24,0.52 ± 0.098,0.897 ± 0.013,0.512 ± 0.72,0.807 ± 0.031,0.999 ± 0.045,1.06 ± 0.087,0.688 ± 0.19,0.607 ± 0.43,1.17 ± 0.52,0.935 ± 0.11
CON=C(C(=O)NC1C(=O)N2C(C(=O)[O-])=C(CSc3nc(=O)c([O-])nn3C)CSC12)c1csc(N)n1.O.O.O.[Na+].[Na+] (configuration not stated),0.7 ± 0.45,0.48 ± 0.015,1.29 ± 0.4,1.13 ± 0.23,0.69 ± 0.18,0.996 ± 0.014,0.914 ± 0.065,0.124 ± 0.03,0.583 ± 0.4,0.955 ± 0.21,0.843 ± 0.073
CC1CCc2c(N3CCC(O)CC3)c(F)cc3c(=O)c(C(=O)O)cn1c23 (configuration not stated),0.0257 ± 0.036,0.552 ± 0.1,0.916 ± 0.018,1.19 ± 0.29,0.8373 ± 0.0067,0.9778 ± 0.0021,0.957 ± 0.071,0.8065 ± 0.0039,0.566 ± 0.37,1.102 ± 0.0015,0.85 ± 0.059
O=C1OCCN1N=Cc1ccc([N+](=O)[O-])o1,1.13 ± 0.099,0.454 ± 0.088,1.02 ± 0.015,1.35 ± 0.37,0.747 ± 0.22,0.974 ± 0.017,1.01 ± 0.042,0.649 ± 0.12,0.565 ± 0.37,0.947 ± 0.16,0.941 ± 0.097
CN[C@H]1CN(c2ccc3c(=O)c(C(=O)O)cn(-c4nccs4)c3n2)C[C@@H]1OC,0.253 ± 0.27,0.18 ± 0.16,0.706 ± 0.08,0.641 ± 0.27,0.622 ± 0.13,1 ± 0.039,0.851 ± 0.064,0.603 ± 0.14,0.58 ± 0.36,0.955 ± 0.21,0.769 ± 0.11
N[C@@H](C(=O)N[C@@H]1C(=O)N2C(C(=O)O)=C(Cl)CS[C@H]12)c1ccccc1,0.759 ± 0.31,0.537 ± 0.076,1.02 ± 0.078,1.1 ± 0.25,0.801 ± 0.021,0.911 ± 0.035,0.87 ± 0.074,0.168 ± 0.067,0.579 ± 0.39,0.954 ± 0.21,0.766 ± 0.036
CNC1C(OC2C(OC3C(O)C(O)C(NC(=N)N)C(O)C3NC(=N)N)OC(C)C2(O)CO)OC(CO)C(O)C1O.O=S(=O)(O)O (configuration not stated),0.78 ± 0.53,0.565 ± 0.13,1.11 ± 0.19,1.38 ± 0.47,0.716 ± 0.22,0.982 ± 0.09,1.02 ± 0.063,0.635 ± 0.0086,0.65 ± 0.44,0.944 ± 0.15,0.953 ± 0.083
CN(C)C1C(O)=C(C(N)=O)C(=O)C2(O)C(O)=C3C(=O)c4c(O)cccc4C(C)(O)C3C(O)C12.Cl (configuration not stated),0.0137 ± 0.019,0.171 ± 0.03,0.908 ± 0.21,0.4407 ± 0.0041,0.517 ± 0.0096,1.02 ± 0.013,0.521 ± 0.0059,0.0726 ± 0.028,0.635 ± 0.42,1.02 ± 0.25,0.177 ± 0.017
CN(C)c1ccc(O)c2c1C[C@@H]1C[C@@H]3[C@@H](N(C)C)C(=O)C(C(N)=O)=C(O)[C@]3(O)C(=O)[C@H]1C2=O,0.00646 ± 0.0091,0.123 ± 0.0035,0.699 ± 0.021,0.021 ± 0.0081,0.424 ± 0.027,0.655 ± 0.21,0.152 ± 0.014,0.0751 ± 0.025,0.665 ± 0.43,1.21 ± 0.043,0.00236 ± 0.0021
O=C1OC(=O)[C@H]2[C@@H]1[C@H]1CC[C@H]2O1,0.864 ± 0.32,0.551 ± 0.09,1.15 ± 0.085,1.01 ± 0.012,0.811 ± 0.0082,1.07 ± 0.033,1.01 ± 0.066,0.734 ± 0.16,0.606 ± 0.38,0.979 ± 0.22,0.888 ± 0.18
Nc1c2ccccc2nc2ccccc12,0.766 ± 0.37,0.595 ± 0.097,0.519 ± 0.092,1.01 ± 0.28,0.573 ± 0.14,0.933 ± 0.059,0.3108 ± 0.001,0.74 ± 0.14,0.589 ± 0.38,0.94 ± 0.25,0.505 ± 0.016
CN[C@@H]1[C@H](O)[C@H](NC)[C@H]2O[C@@]3(O)C(=O)C[C@@H](C)O[C@H]3O[C@@H]2[C@H]1O,0.826 ± 0.36,0.508 ± 0.2,1.12 ± 0.086,1.09 ± 0.072,0.8044 ± 0.0019,1 ± 0.033,1.06 ± 0.05,0.601 ± 0.16,0.624 ± 0.44,1.16 ± 0.02,0.91 ± 0.14
NCCC(O)C(=O)NC1CC(N)C(OC2OC(CN)C(O)C(O)C2O)C(O)C1OC1OC(CO)C(O)C(N)C1O.O (configuration not stated),0.693 ± 0.16,0.562 ± 0.14,0.998 ± 0.06,0.875 ± 0.12,0.824 ± 0.023,0.994 ± 0.011,0.647 ± 0.01,0.963 ± 0.055,0.564 ± 0.37,0.962 ± 0.21,0.434 ± 0.49
CO/N=C(\C(=O)N[C@@H]1C(=O)N2C(C(=O)O)=C(CSc3nnnn3C)CS[C@H]12)c1csc(N)n1,1.08 ± 0.03,0.544 ± 0.23,0.749 ± 0.049,1.15 ± 0.25,0.827 ± 0.017,1.09 ± 0.046,0.883 ± 0.091,0.157 ± 0.032,0.611 ± 0.42,1.16 ± 0.11,0.8391 ± 0.00096
O=C(O)c1c(O)c2c([nH]c1=O)CCCC2,0.374 ± 0.066,0.479 ± 0.056,1.18 ± 0.34,1.08 ± 0.16,0.752 ± 0.029,0.975 ± 0.042,0.874 ± 0.041,0.769 ± 0.13,0.611 ± 0.39,0.899 ± 0.18,0.636 ± 0.18
CC(C)(O/N=C(\C(=O)N[C@@H]1C(=O)N2C(C(=O)O)=C(C[N+]3(CCNC(=O)c4ccc(O)c(O)c4Cl)CCCC3)CS[C@H]12)c1csc(N)n1)C(=O)O,0.401 ± 0.11,0.506 ± 0.075,0.933 ± 0.058,1.05 ± 0.32,0.753 ± 0.013,0.92 ± 0.062,0.834 ± 0.094,0.0569 ± 0.016,0.515 ± 0.35,1.01 ± 0.23,0.672 ± 0.082
CCn1cc(C(=O)O)c(=O)c2cc(F)c(N3CCNCC3)cc21,0.00604 ± 0.0086,0.468 ± 0.034,0.906 ± 0.16,1.37 ± 0.53,0.659 ± 0.12,1.01 ± 0.015,1.01 ± 0.11,0.799 ± 0.017,0.573 ± 0.36,0.977 ± 0.21,0.849 ± 0.075
